In all, about 120,000 compounds went through this assay and about 5,300 (4.4%) were called active. Another 22% or so got no clear call; they are omitted. Shown is part of a subset that was picked to be rich in actives. Unmarked numbers belong to inactive results. The call rests on the fitted dose curve; in most records, active means well fitted inhibition curve with a large enough effect; inconclusive means small, poorly fitted or top-dose-only effect; inactive means no such curve, though single readings can be large or run the other way.

From PubChem BioAssay AID1347417 (National Center for Advancing Translational Sciences (NCATS), 2020) come the findings set out here.
Potency means the concentration at half of the fitted maximal effect.

The assay in a line: qHTS Primary assay for Inhibitors of Plasmodium falciparum Dd2 growth in vitro. Further: nearly all actives have a fitted effect of over 65% in size.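 On activity, negative = inhibition: plate controls were DMSO vehicle for no effect and reference drug for full effect.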 The settings on record: P. falciparum Dd2 growth, SYBR Green, 72 h; series mostly up to 28.9 µM; activity, negative = inhibition: at the top concentration. In outline: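 Readout: SYBR Green fluorescence, 485 nm excitation, 535 nm emission, after ~16 h lysis at 37C. Before that, Dd2-infected red cells (2.5% hematocrit) grew 72 h with compound, 29 uM top final concentration.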
(In qHTS, concentration-response curves come from the screen itself.)
As for `Cc1ccc(-n2nc3n(c2=O)CCN(C(=O)C(C)(C)C)C3)cc1`, the activity, negative = inhibition is 0.934% [at 44.1 µM].

Turning to `Cc1oc(-c2cccs2)nc1CN1CCOC(Cc2ccccc2)C1` (centres undefined), the molecule was called inactive.

For the molecule `N#CCCN1CCN(C(=O)c2cn3ccnc(-c4ccccc4)c3n2)CC1`, the “activity, negative = inhibition” value was -19.8%.

`O=C(Cc1cccc(Cl)c1)NCc1nnc2ccc(-c3ccccc3)nn12`: the molecule was classed as inactive.

Regarding `CCC1=Nc2cc(C(=O)NCC(C)c3ccccc3)ccc2Sc2ccc(C)cc21` (centres undefined), the Potency was 11.2 µM (active).

Consider `CN(C1CCc2nn(C)c(=O)n2CC1)S(=O)(=O)c1ccc2c(c1)OCCO2` (centres undefined), for which the outcome was inactive.

On to `C[S+](=O)([O-])N1CC2(Cc3ccccc31)CN(C(=O)C1CC1)C2`, for which the “activity, negative = inhibition” value was -4.62% [at 44.1 µM].

On to `CCN1CCN(C(=O)C23CCCC=C2N(C2CCCC2)C(=O)CC3)CC1` (centres undefined), for which the call was inactive.

With `CN1C(=O)CC[C@]2(C(=O)NCC3CCCCC3)CCCC[C@@H]12`, the “activity, negative = inhibition” value was 6.63%.

Take `COc1ccc(Cl)cc1S(=O)(=O)N1CCCC(CNC(=O)c2ccco2)C1` (centres undefined): the “activity, negative = inhibition” value is -19.5%.

Turning to `COC(=O)C1=C(C)N=C2SC=C(CC(=O)NCc3ccccc3F)N2C1c1ccccc1Cl` (centres undefined), the Potency is 11.2 µM (active).

Consider `CN(C)C[C@@H]1CN(S(C)(=O)=O)C[C@H]1NC(=O)c1ccc2ncccc2c1`, for which the “activity, negative = inhibition” value is 4.36%.

On to `O=C(c1ccc(Cl)cc1)N1CCn2c(nn(-c3ccncc3)c2=O)C1`, for which the molecule was classed as inactive.

Turning to `CN1c2cc(C(=O)NCc3ccccc3Br)ccc2C(=O)N2CCCCC21` (centres undefined), the Potency is 7.08 µM (active).

With `CC[C@@H](NC(=O)CC1CCN(Cc2ccccc2)CC1)C1CC(O)C1` (some centres undefined), the “activity, negative = inhibition” value is 1.5%.

For the molecule `O=C(CCS(=O)(=O)c1cc(Br)cc2c1N(C(=O)C1CC1)CC2)Nc1ccc(C(F)(F)F)cc1`, the Potency was 1.12 µM (active).

Take `COc1ccccc1Nc1cc(C(=O)NCCCN(C)C2CCCCC2)c2ccccc2n1`: the Potency is 10 µM (active).

Consider `CS(=O)(=O)N1CCCN(C(=O)CN2CCCCCC2)CCNC(=O)CC1c1ccccc1` (centres undefined), for which the “activity, negative = inhibition” value was -8.48%.

Turning to `Cc1ccc(-c2nc(N3CCOCC3)cc3c2CN(Cc2cnn(C)c2)C3=O)cn1`, the “outcome” value is “inactive [at 44.1 µM]”.

For `CCOc1ccc(C(=O)N2CCCC(c3noc(COC)n3)C2)cc1` (centres undefined), the “activity, negative = inhibition” value was 57%.

Take `Cc1nc(CCNC(=O)C2CCCN(c3nc(-c4ccccc4)nc4c3CCC4)C2)n[nH]1` (centres undefined): the “activity, negative = inhibition” value was -18.7%.

In the case of `Cc1cccc(C(=O)Nc2ccc(-c3nc4ccccc4s3)c(C)c2)c1`, the “activity, negative = inhibition” value was -25.6%.

With `COc1cccc(OCc2nnc(C(=O)N3CCC[C@@H]3c3cccc(F)c3)n2-c2ccccc2)c1`, the molecule was classed as inactive.

`COc1ccc(C2Sc3ccccc3NC3=C2C(=O)c2ccccc23)c(OC)c1OC` (centres undefined): the Potency is 0.316 µM (active).

Regarding `CCCCN1C(=O)c2ccccc2C(C(=O)NCCCOC)C12CCCCC2` (centres undefined), the “activity, negative = inhibition” value was -7.88%.

As for `COc1ccc(CN2CCOc3nc(-c4cc(F)cc(OC)c4)ncc3C2=O)cc1`, the “outcome” value was “inactive [at 44.1 µM]”.

On to `CCOC(=O)c1c(NC(=O)Cc2coc3ccc(CC)cc23)sc2c1CCC2`, for which the “activity, negative = inhibition” value is 6.52%.

For `CC(C)S(=O)(=O)c1oc(-c2ccc(F)cc2)nc1S(=O)(=O)c1ccc(F)cc1`, the Potency is 11.2 µM (active).

As for `CCn1cc(-c2ccc(C)cc2)cc1C(=O)NCc1cccnc1`, the “activity, negative = inhibition” value is -8.65%.

Regarding `O=C(c1cccc(Cl)c1)N1CCN(c2cc(-c3cccs3)[nH]n2)CC1`, the call was inactive.

On to `COc1ccc(CN2C(=O)CO[C@H]3CN(Cc4cccnc4)C[C@H]32)cc1`, for which the “activity, negative = inhibition” value was -27.4% [at 44.1 µM].

For `CCOc1ccccc1NC(=O)N1CCC(n2c(C)cnc2-c2cccnc2)CC1`, the “activity, negative = inhibition” value is -0.563%.

On to `CCOC(=O)c1ccc(NC(=O)c2c(NCc3cccs3)sc3c2CCCC3)cc1`, for which the Potency is 10 µM (active).

Regarding `O=C(Nc1ccc(F)cc1F)c1ccc2c(c1)n(Cc1cccc(F)c1)c(=O)c1ccnn12`, the “activity, negative = inhibition” value was -5.91%.

As for `O=C(NCc1cccnc1)C1CCN(c2nc(-c3ccccc3)nc3c2CCC3)CC1`, the “activity, negative = inhibition” value is -6.78%.

On to `COCCn1ncc(N2CCC(NC(=O)C3CCC3)CC2)cc1=O`, for which the call was inactive.

Take `O=C1NCCOCCN(C(=O)Nc2ccccc2)[C@@H]2CCCC[C@H]12`: the molecule was called inactive.

As to `O=C(CCc1cccnc1)N1CCc2c(n(CCOc3ccccc3)n(-c3ccccc3)c2=O)C1`, the “activity, negative = inhibition” value was 9.6%.

Take `CN1c2cc(C(=O)N3CCC(C(N)=O)CC3)ccc2C(=O)N2CCCCC21` (centres undefined): the “activity, negative = inhibition” value is 24.1%.

Turning to `CNC(=O)[C@@H]1CN(C(=O)c2ccco2)C[C@H]1COC`, the “activity, negative = inhibition” value is 7.02%.

Take `COc1ccc(C(=O)N2[C@@H]3CC[C@H]2CC(NC(=O)c2ccncc2)C3)cc1OC` (some centres undefined): the “activity, negative = inhibition” value was -11.9%.

Consider `CC(=O)N(C1CC1)C1CCOC2(CCN(C(=O)CCc3ccccc3)CC2)C1` (centres undefined), for which the “activity, negative = inhibition” value is 31.1%.

Consider `O=C(c1ccco1)N1CCC2(CC1)CC(N(Cc1ccccc1)C1CC1)CCO2` (centres undefined), for which the Potency is 4.47 µM (active).

For `O=C(c1cc(F)ccc1F)N1CCC2(CC1)CC(N(Cc1ccccc1)C1CC1)CCO2` (centres undefined), the “activity, negative = inhibition” value was -7.48%.

Regarding `CCN1CC2(CCN(C(=O)c3cc4c(cc3OC)CCC4)CC2)OC1=O`, the “activity, negative = inhibition” value is 0.279%.

For `O=Cc1cccc(-c2cc(F)cc(F)c2)c1`, the “activity, negative = inhibition” value is 20.8% [at 44.1 µM].

For the molecule `Cc1ccc(S(=O)(=O)NCc2nc3nc(C)cc(C)n3n2)cc1`, the “activity, negative = inhibition” value is -23.8%.

For the molecule `CCc1nc2nc(C)cc(Nc3ccc(F)c(Cl)c3)n2n1`, the Potency was 3.55 µM (active).

Regarding `CC(=O)c1ccc(NC(=O)c2nc3nc(C)cc(C(F)F)n3n2)cc1`, the “activity, negative = inhibition” value was 4.1%.
